High-throughput results deposited in PubChem by National Center for Advancing Translational Sciences (NCATS).
USP1 inh: blocks the human USP1/UAF1 deubiquitinase complex; actives 0.23% (n = 390,000); recombinant USP1/UAF1, Ub-Rhodamine cleavage fluorescence; AID 743255; Potency, µM (top dose mostly 57.1 µM), for the others: at the top dose activity change, negative = inhibition, usual class: inhibitors; also: % is scaled to controls: 0 for no effect and ±100 for the full control effect; nearly all actives have a fitted effect of over 60% in size
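High-throughput fluorogenic screen: 1nM USP1/UAF1 complex, Ub-Rho substrate 150nM final, 50mM HEPES pH 7.8 with 0.5mM EDTA, 0.1 mg/ml BSA, 1mM TCEP and 0.01% Tween-20.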
PLK1 PBD inh: blocks phosphopeptide binding to human PLK1 polo-box domain. AID 720504. Potency, µM, inactives show max response, negative = inhibition, usual class: inhibitors. P53350. Plk1 PBD binding of FITC phosphopeptide, fluorescence polarization. actives 2.8% (n = 360,000); also: series mostly up to about 57 µM; % is scaled to controls: 0 for no effect and ±100 for the full control effect; nearly all actives have a fitted effect of over 65% in size
GCN5L2 inh: blocks human GCN5L2 histone acetyltransferase. Q92830. GCN5L2 HAT assay, ThioGlo1 CoA-SH fluorescence. Potency, µM (top dose mostly 58.9 µM), inactives show top-dose activity change, negative = inhibition, actives largely listed as inhibitors. actives 0.21% (n = 390,000); also: % is scaled to controls: 0 for no effect and ±100 for the full control effect
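Free CoA generated was detected with ThioGlo1 (50uM) fluorescence at Ex340nm/Em540nm, read immediately and after 20 min at room temperature. Enzyme, 20 nM in HEPES pH 7.5 buffer, saw compounds 15 min before adding 75uM H3(1-25) peptide and 70uM acetyl-CoA.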
TSG101-PTAP inh: blocks PTAP/TSG101 interaction to inhibit HIV-1 budding. AID 493005. Fluorescence polarization, FITC-PTAP peptide / Tsg101 binding. 340,000 tested, under 10 active. Potency, µM (top dose mostly 115 µM), inactives show top-dose activity change, negative = inhibition, actives largely listed as inhibitors; active = well fitted inhibition curve with a large enough effect in the main read-out, with a control signal flat, not every such curve was filed as active; inconclusive = small, poorly fitted or top-dose-only effect, or effect the other way, or a change in a side signal; inactive = no such curve, though single readings can be large or run the other way; also: % of control where 0% means no effect
Target sequence (Q99816 whole entry, looked up): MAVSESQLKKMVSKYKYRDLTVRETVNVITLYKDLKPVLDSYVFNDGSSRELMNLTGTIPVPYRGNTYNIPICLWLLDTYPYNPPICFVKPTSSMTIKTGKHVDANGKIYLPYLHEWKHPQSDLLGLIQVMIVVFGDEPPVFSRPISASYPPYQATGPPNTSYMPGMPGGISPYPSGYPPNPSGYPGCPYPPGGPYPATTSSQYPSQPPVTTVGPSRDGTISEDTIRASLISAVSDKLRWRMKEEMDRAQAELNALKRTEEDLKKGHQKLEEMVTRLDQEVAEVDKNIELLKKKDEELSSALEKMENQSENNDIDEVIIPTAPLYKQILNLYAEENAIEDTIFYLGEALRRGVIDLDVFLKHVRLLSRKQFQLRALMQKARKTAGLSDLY
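Tsg101 binding domain (10 uM final) was mixed with compound and a FITC-labeled PTAP peptide (50 nM final) in HEPES pH 7.5 buffer with NaCl, Tween 20, EDTA and TCEP; fluorescence polarization was read after 20 min at r.t.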
VDR inhibitor: blocks the human vitamin D receptor. VDR-SRC2-3 peptide fluorescence polarization, 2 h. Potency, µM, inactives show max response, negative = inhibition, actives largely listed as inhibitors. actives 0.93% (n = 400,000). AID 504847; also: % is scaled to controls: 0 for no effect and ±100 for the full control effect
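Signal is fluorescence polarization, reporting how far test compounds block the interaction of VDR with the SRC2-3 coregulator peptide after a 2 h room-temperature incubation.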
Numbers without * were called inactive; i = inactive; ? = inconclusive; . = not tested or not shown; ! = a repeat was not active; [ ] = remark or other dose. Compounds with a hit are over-represented: about 3% of the library has one in this group of screens. Unless noted, calls follow the shape of the dose curve; as a rule, active = well fitted curve in the direction sought with a large enough effect; inconclusive = small, poorly fitted or top-dose-only effect, or another doubt; inactive = no such curve, though single readings can be large; an effect the other way counts as inactive or inconclusive. Potency is read from the fitted curve at half-maximal effect.

SMILES | USP1 inh | PLK1 PBD inh | GCN5L2 inh | TSG101-PTAP inh | VDR inhibitor
CCOC(=O)C1=CC[C@@H](c2ccccc2)N(S(=O)(=O)c2ccc(C)cc2)[C@@H]1C#N | . | 15µM* | . | . | .
O=C1/C(=C/c2ccccc2)CCC1C1CCCC1 (stereo unspecified) | -2% | -18% | -1% | -1% | 2%
Cc1c(CC(=O)NCCCC(=O)O)c(=O)oc2cc3c(cc12)CCC(C)(C)O3 | -22% | 27µM* | -2% | -1% | ?
O=C(CCNC(=O)Cn1cnc2ccccc2c1=O)NCC1COc2ccccc2O1 (stereo unspecified) | -4% | 3µM* | -2% | -5% | -16%
COc1ccc(NC(=O)CSC2=Nc3ccccc3C3=NC(CCC(=O)NCc4ccco4)C(=O)N23)cc1 (stereo unspecified) | -15% | . | 2% | . | 9%
S=C(NCc1ccco1)Nc1ccc(Oc2ccccc2)cc1 | -21% | 17µM* | -8% | 2% | -14%
Cn1nc(-c2ccccn2)nc2c(=O)n(C)c(=O)nc1-2 | 0.032µM* | -11% | -5% | -4% | 10%
Cc1cc(F)ccc1NC(=O)C(C(C)C)N1Cc2ccccc2C1=O (stereo unspecified) | -7% | . | -4% | . | 7%
COc1ccc(N2CCN(C(=O)c3cccc(F)c3)CC2)c([N+](=O)[O-])c1 | -23% | -12% | 2% | -3% | -4%
CSc1nnc(SCC(=O)N(C)c2c(N)n(Cc3ccccc3)c(=O)[nH]c2=O)s1 | -25% | -9% | -1% | 1% | -20%
CC(=O)C1=C(C)NC2(O)c3ccccc3C(=O)C12O (stereo unspecified) | -10% | -3% | -4% | 1% | -18%
O=C1NC(=O)/C(=C\c2ccc(Sc3ccc(Cl)cc3)o2)N1 | -13% | ? | -8% | -1% | -3%
O=C(O)CCN1C(=O)/C(=C\c2cccc(Oc3ccccc3)c2)SC1=S | ? | 17µM* | -8% | -7% | 35µM*
COc1cccc(C(=O)C(=O)c2cccc(OC)c2OC)c1OC | -16% | -6% | . | -4% | -18%
Cc1nn(C)cc1C(=O)Nc1cc(Oc2ccc(Cl)cc2)cc([N+](=O)[O-])c1 | -8% | 27µM* | -24% | -1% | -16%
COc1cc(/C=C/C(=O)OCC(=O)Nc2ccc(S(N)(=O)=O)cc2)ccc1O | ? | 13µM* | -12% | -1% | -9%
O=C(Nc1ccc2nc(-c3ccco3)c(-c3ccco3)nc2c1)N1CCCCCC1 | 32µM* | 24µM* | 14µM* | -22% | ?
CSc1ccccc1C(=O)C1CCCN(C(=O)CCc2cccnc2)C1 (stereo unspecified) | -23% | -25% | -6% | -1% | -13%
CS(=O)(=O)Nc1cccc(-c2nccc(-n3ccnc3)n2)c1 | . | . | -23% | . | ?
Cc1cn(C)c(CC(=O)Nc2cccc(Cl)c2C)c1C(=O)O | -12% | . | -3% | . | 11%
O=C(COC(=O)c1ccc(O)cc1)Nc1cccc(S(=O)(=O)NC2=NCCCCC2)c1 | -8% | -4% | 3% | -7% | 1%
O=S(=O)(Nc1ccc(O)c2ccccc12)c1ccc(F)cc1 | ? | 27µM* | . | -4% | ?
C=CCn1c(SCc2cccc(C#N)c2)nnc1-c1ccccc1O | -15% | 27µM* | 3% | 2% | -26%
Cc1ccc(Cn2c(C(C)NC(=O)c3ccccc3)nc3ccccc32)cc1 (stereo unspecified) | -10% | . | -10% | . | 7%
O=C(NCCc1ccc(F)cc1)c1cccc2c1C(=O)c1ccc(N3CCC(Cc4ccccc4)CC3)cc1S2(=O)=O | i | ? | -6% | ? | -15%
SMILES | USP1 inh | PLK1 PBD inh | GCN5L2 inh | TSG101-PTAP inh | VDR inhibitor
Nc1cc(S(=O)(=O)Nc2cc(Cl)ccc2Cl)ccc1N1CCCC1 | -18% | 30µM* | -7% | -4% | -6%
COC(=O)CC1C(=O)NCCN1C(=O)CSc1nc2ccccc2s1 (stereo unspecified) | -2% | 13µM* | -13% | 1% | ?
O=C1N(c2ccccc2)C(c2ccccc2)N2CCCN12 (stereo unspecified) | -10% | 0% | -6% | 3% | -15%
Cc1ccc2oc(=O)n(CC(=O)O)c2c1 | -11% | 27µM* | -3% | -5% | -26%
CC[N+]1(C)CCC(O)(/C=C/c2ccccc2)C(C(=O)/C=C/c2ccccc2)C1 (stereo unspecified) | ? | ? | . | 1% | 50µM*
COc1cccc2c1C(=O)C=C(C)C2=O | ? | -7% | -2% | -3% | 40µM*
O=c1[nH][nH]cc1C=Nc1ccc(Cl)cc1 | -2% | -2% | -3% | 2% | 12%
COc1cc(/C=C(\C#N)C(=O)Nc2ccccc2C(=O)O)cc(Cl)c1OC | -27% | 21µM* | ? | -3% | ?
Cc1cc(-c2ccco2)n2c(nc3ccccc32)c1C#N | -16% | 11µM* | ? | -2% | -20%
CC(C)C(Cl)=NOC(=O)Nc1ccc(S(N)(=O)=O)cc1 | -22% | 8.4µM* | . | 0% | ?
CCOc1ccccc1C(O)C1=CC(=O)c2ccccc2C1=O (stereo unspecified) | -16% | ? | . | -2% | -24%
Cc1nc(N2CCc3ccccc3C2)[nH]c(=O)c1CCC(C)C | -5% | -1% | -3% | -3% | 5%
CCCCC/C=C\C/C=C\CCCCCCCCCC(=O)NC(C)C(=O)O (stereo unspecified) | . | . | . | . | -9%
Cc1ccc(C)c(OC2=NS(=O)(=O)c3ccccc32)c1 | -21% | 12µM* | -3% | -2% | -17%
CCOc1cc(/C=C\[N+](=O)[O-])ccc1OCC(=O)Nc1ccccc1C | -9% | ? | -2% | 3% | 4.5µM*
CC(=O)OCCNc1cc(SC(C)C)c2nonc2c1[N+](=O)[O-] | 1% | -6% | -9% | 1% | 16%
CCN(CC)C(=O)CSc1nc2c(sc(=S)n2-c2ccccc2)c(=O)n1-c1ccccc1OC | -22% | 1% | -7% | -5% | 7%
COc1ccc(Cn2ccc3nc(C)c(C(=O)N4CCN(c5cccc(OC)c5)CC4)cc3c2=O)cc1 | -23% | . | -8% | . | 1%
CCC(=O)Nc1sc(Cc2ccc3c(c2)OCO3)c(C)c1C(N)=O | -6% | 21µM* | 23% | -3% | ?
CC1CCN(S(=O)(=O)c2ccc3c(c2)c(=O)c(C(=O)NCc2ccc(Cl)cc2)cn3C)CC1 | -13% | . | 3% | . | 5%
COc1ccc(Cc2nnc(NS(=O)(=O)c3ccc([N+](=O)[O-])cc3)s2)cc1 | ? | 30µM* | -8% | -2% | -3%
COc1ccc(NC(=O)CCS(=O)(=O)c2ccc3c(c2)NC(=O)C(C)S3)cc1OC (stereo unspecified) | -10% | 6.7µM* | -1% | 2% | ?
CC(C)NC(=O)Nc1cccc2c1O[C@H](CN(C)S(=O)(=O)c1ccc(F)cc1)[C@@H](C)CN([C@H](C)CO)C2=O | -5% | 19µM* | -4% | 1% | ?
Cc1cc(C)cc(-n2ccn(CC(=O)Nc3cc(C)ccc3C)c(=O)c2=O)c1 | -11% | . | -12% | . | 4%
